# Activity calls are given as the source filed them. A call without a number means that no potency is given here. Unless noted, the call rests on the fitted dose curve; in most records, active means well fitted curve in the direction sought with a large enough effect in the repeat runs; inconclusive means weak or mixed curves; inactive means no such curve, though single readings can be large; an effect the other way counts as inactive or inconclusive.
# Tests used:
# [1] = qHTS assay for small molecule agonists of the p53 signaling pathway (AID 651631; calls by dose curve; further: nearly all actives have a fitted effect of over 15% in size; further: potency means the concentration at half of the fitted maximal effect)
# Method in brief: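 Read-out is beta-lactamase FRET fluorescence measured 2 h after substrate addition at room temperature, in HCT-116 cells with a p53 response element-driven reporter exposed to compounds for 16 h at 37 °C.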
# [2] = qHTS assay for small molecule agonists of the p53 signaling pathway - cell viability (AID 651633; calls by dose curve;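 further: p53RE-bla HCT reporter cells with a stable beta-lactamase p53 reporter; nearly all actives have a fitted effect of over 30% in size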)
# Method in brief: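 Viability counter-read: CellTiter-Glo luminescence (30 min, room temperature) in the same p53RE-bla plates. These plates had been exposed to compounds for 16 h at 37 C.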
# [3] = qHTS assay for small molecules that induce genotoxicity in human embryonic kidney cells expressing luciferase-tagged ATAD5 - cell viability (AID 651634; calls by dose curve; further: nearly all actives have a fitted effect of over 25% in size; further: potency means the concentration at half of the fitted maximal effect)
# Method in brief: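 15.5 hr compound or vehicle exposure of HEK293T cells expressing luciferase-tagged ATAD5 at 37C; live-cell protease activity is read by fluorescence after 30 min of CellTiter-Fluor.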
# [4] = qHTS assay for small molecule disruptors of the mitochondrial membrane potential - cell viability (AID 720634; calls by dose curve; further: nearly all actives have a fitted effect of over 20% in size; further: potency means the concentration at half of the fitted maximal effect)
# Method in brief: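 In this qHTS format, HepG2 cells plated overnight were pinned with compound, incubated 1 hr, and assayed for ATP luminescence with CellTiter-Glo after m-MPI dye addition.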
# [5] = qHTS assay to test for compound auto fluorescence at 590 nm (red) in HepG2 cells (AID 720674)
# Method in brief: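 We screened compounds on adherent HepG2 cells, incubating them for an hour at 37 C in 5% CO2 before reading emission at 590 nm under 540 nm excitation; values reflect equivalence to Rose Bengal sodium fluorescence.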
# [6] = qHTS assay to test for compound auto fluorescence at 535 nm (green) in HepG2 cells (AID 720675)
# [7] = qHTS assay to test for compound auto fluorescence at 460 nm (blue) in HEK293 cells (AID 720678)
# Method in brief: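 Triamterene serves as the blue fluorophore standard. Compound signal at 405/460 nm is read in HEK293 wells (2,000 cells, 10% dialyzed FBS) after overnight treatment at 37C.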
# [8] = qHTS assay to test for compound auto fluorescence at 590 nm (red) in HEK293 cells (AID 720679)
# Method in brief: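 We plated HEK293 cells in 10% dialyzed FBS medium, let them adhere for 4-5 hr, then added 23 nL compound. Overnight at 37C and 5% CO2 preceded fluorescence measurement at 540/590nm.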
# [9] = qHTS assay to test for compound auto fluorescence at 460 nm (blue) in HEK293 cell free culture (AID 720681)
# Method in brief: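 Blue fluorescence (Ex 405/Em 460 nm, triamterene-equivalent) was read immediately after pin transfer of compound or DMSO into medium (DMEM, 10% FBS) without cells.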
# [10] = qHTS assay to test for compound auto fluorescence at 535 nm (green) in HEK293 cell free culture (AID 720682)
# Method in brief: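 Fluorescein serves as the green reference fluorophore; each compound's intrinsic emission at 535 nm (excitation 485 nm) is reported as an equivalent amount of that dye, measured in serum-containing DMEM without cells.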
# [11] = qHTS assay to test for compound auto fluorescence at 590 nm (red) in HEK293 cell free culture (AID 720683)
# Method in brief: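 Red-channel autofluorescence of compounds in culture medium (DMEM, 10% FBS), no cells, measured at 540/590 nm. Rose Bengal sodium is the reference fluorophore for equivalence.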
# [12] = qHTS assay to test for compound auto fluorescence at 590 nm (red) in HepG2 cell free culture (AID 720684)
# Method in brief: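 Cell-free; medium MEM + 10% FBS; compound or DMSO added by pintool; read Ex 540/Em 590 nm; Rose Bengal sodium as red reference fluorophore.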
# [13] = qHTS assay to test for compound auto fluorescence at 460 nm (blue) in HepG2 cell free culture (AID 720685)
# Method in brief: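 Cell-free plates of MEM plus 10% FBS received 23 nL compound or DMSO vehicle; blue-channel (405/460 nm) intensity scored against triamterene as reference fluorophore.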
# [14] = qHTS assay to test for compound auto fluorescence at 535 nm (green) in HepG2 cell free culture (AID 720686)
# [15] = qHTS assay to test for compound auto fluorescence at 460 nm (blue) in HepG2 cells (AID 720687)
# Method in brief: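 Blue-channel autofluorescence (Ex/Em 405/460 nm, triamterene-equivalent) was measured after 1 hr compound exposure at 37 C, 5% CO2. Cells were HepG2, plated overnight at 37 C in MEM plus 10% FBS.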
# [16] = target: Glucocorticoid receptor (Homo sapiens) (UniProt P04150); assay: qHTS assay to identify small molecule agonists of the glucocorticoid receptor (GR) signaling pathway (AID 720691; active means well fitted activation curve with a large enough effect in the signal ratio in the repeat runs, not every such curve was filed as active; inconclusive means weak or mixed curves, or effect the other way; inactive means no such curve, though single readings can be large or run the other way; the % refers to the signal ratio; further: potency means the concentration at half of the fitted maximal effect); settings: GR-bla HeLa, beta-lactamase reporter ratio, 18 h; activation: at 62.4 µM (top of the series) unless noted
# Sequence of Glucocorticoid receptor (Homo sapiens) (P04150 whole entry, looked up): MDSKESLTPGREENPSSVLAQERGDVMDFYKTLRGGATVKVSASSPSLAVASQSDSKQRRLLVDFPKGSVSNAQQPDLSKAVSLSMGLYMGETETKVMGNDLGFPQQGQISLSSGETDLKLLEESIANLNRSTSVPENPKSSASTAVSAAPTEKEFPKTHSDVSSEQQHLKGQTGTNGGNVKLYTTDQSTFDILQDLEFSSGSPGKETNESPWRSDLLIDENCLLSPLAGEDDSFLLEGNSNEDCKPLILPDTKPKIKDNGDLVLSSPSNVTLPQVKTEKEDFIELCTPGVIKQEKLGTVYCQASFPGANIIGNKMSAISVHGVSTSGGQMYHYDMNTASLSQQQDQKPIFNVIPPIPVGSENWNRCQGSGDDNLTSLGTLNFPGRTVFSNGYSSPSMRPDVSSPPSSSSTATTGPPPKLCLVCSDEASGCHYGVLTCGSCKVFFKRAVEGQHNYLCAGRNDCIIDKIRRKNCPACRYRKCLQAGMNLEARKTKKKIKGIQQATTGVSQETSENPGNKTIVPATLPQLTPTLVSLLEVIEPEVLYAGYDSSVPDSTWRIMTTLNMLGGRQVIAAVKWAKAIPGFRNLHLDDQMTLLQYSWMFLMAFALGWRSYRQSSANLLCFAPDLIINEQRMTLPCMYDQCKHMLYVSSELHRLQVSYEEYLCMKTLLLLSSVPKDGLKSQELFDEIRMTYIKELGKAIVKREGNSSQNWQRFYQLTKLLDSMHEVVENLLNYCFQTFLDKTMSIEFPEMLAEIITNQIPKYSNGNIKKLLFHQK
# Method in brief: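 Measures GR pathway activation through a GRE-beta-lactamase reporter stably integrated in HeLa cells, with 18 h compound treatment at 37 C and fluorescence detection using a FRET substrate.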
# [17] = qHTS assay for small molecules that induce genotoxicity in human embryonic kidney cells expressing luciferase-tagged ATAD5 (AID 651632); further: nearly all actives have a fitted effect of over 15% in size
# Method in brief: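 Concentration-response screen for ATAD5 upregulation in HEK293T luciferase reporter cells; 16 hr treatment at 37C, then luminescence after 30 min with Amplite at room temperature.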
# [18] = qHTS assay to test for compound auto fluorescence at 535 nm (green) in HEK293 cells (AID 720680)
# [19] = target: Glucocorticoid receptor (Homo sapiens) (UniProt P04150); assay: qHTS assay to identify small molecule antagonists of the glucocorticoid receptor (GR) signaling pathway (AID 720692; active means well fitted inhibition curve with a large enough effect in the signal ratio in the repeat runs, not every such curve was filed as active; inconclusive means weak or mixed curves, or effect the other way; inactive means no such curve, though single readings can be large or run the other way; the % refers to the signal ratio; further: potency means the concentration at half of the fitted maximal effect)
# Method in brief: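 Tox21 10K library screened in concentration-response for blockade of dexamethasone (5 nM final)-induced GRE-bla reporter activity in HeLa cells; 18 h treatment, fluorescence read.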
# [20] = qHTS assay for small molecule disruptors of the mitochondrial membrane potential (AID 720635); further: potency means the concentration at half of the fitted maximal effect
# Method in brief: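 Mitochondrial membrane potential tracked with Mito-MPS dye, red aggregates (ex 540/em 590 nm) against green monomers (ex 490/em 535 nm). Compound treatment 1 hr at 37C, dye 30 min in HepG2.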
smiles,measurement,setting,value
CCN(CC)CCNc1ccc(CNC=O)c2sc3ccc(OC)cc3c(=O)c12,Potency,[1],6.86 µM (active)
same,Potency,[2],inactive
same,Potency,[3],4.86 µM (active)
same,Potency,[4],inactive
same,Potency,[5],inactive
same,Potency,[6],inactive
same,outcome,[7],inactive
same,Potency,[8],inactive
same,outcome,[9],inactive
same,outcome,[10],inactive
same,Potency,[11],inactive
same,Potency,[12],inactive
same,outcome,[13],inactive
same,Potency,[14],inactive
same,outcome,[15],inactive
same,Potency,[16],49 µM [inconclusive] (active)
CC(C)OC(=O)C(C)N(C(=O)c1ccccc1)c1ccc(F)c(Cl)c1 (stereo not drawn),Potency,[1],inactive
same,Potency,[17],inactive
same,Potency,[5],inactive
same,Potency,[6],inactive
same,outcome,[7],inactive
same,Potency,[8],inactive
same,outcome,[18],inactive
same,outcome,[9],inactive
same,outcome,[10],inactive
same,Potency,[11],inactive
same,Potency,[12],inactive
same,outcome,[13],inactive
same,Potency,[14],inactive
same,outcome,[15],inactive
same,Potency,[16],inactive
same,Potency,[19],43.6 µM (active)
Brc1c2ccccc2cc2ccccc12,Potency,[17],inactive
same,Potency,[2],inactive
same,Potency,[3],inactive
same,Potency,[4],55 µM (active)
same,Potency,[20],30.9 µM (active)
same,Potency,[5],inactive
same,Potency,[6],inactive
same,outcome,[7],inactive
same,Potency,[8],inactive
same,outcome,[18],inactive
same,outcome,[9],inactive
same,outcome,[10],inactive
same,Potency,[11],inactive
same,Potency,[12],inactive
same,outcome,[13],inactive
same,activation,[16],9.34% [inconclusive] [at 79.2 µM] (active)
same,Potency,[19],inactive
CCC(C)O (stereo not drawn),Potency,[1],inactive
same,Potency,[3],inactive
same,Potency,[4],inactive
same,Potency,[6],inactive
same,Potency,[8],inactive
same,outcome,[18],inactive
same,outcome,[9],inactive
same,outcome,[10],inactive
same,Potency,[12],inactive
same,outcome,[13],inactive
same,outcome,[15],inactive
same,Potency,[19],inactive
COC(=O)C1=C(C)NC(COC(N)=O)=C(C(=O)OC(C)C)C1c1cccc(Cl)c1Cl (stereo not drawn),Potency,[1],16.8 µM (active)
same,Potency,[17],inactive
same,Potency,[20],26.6 µM (active)
same,Potency,[5],inactive
same,Potency,[6],inactive
same,Potency,[8],inactive
same,outcome,[10],inactive
same,Potency,[11],inactive
same,Potency,[12],inactive
same,Potency,[14],inactive
CCN(CC)CCOC(=O)C(c1ccccc1)C1CCCCC1 (stereo not drawn),Potency,[17],inactive
same,Potency,[2],inactive
same,Potency,[3],inactive
same,Potency,[4],inactive
same,Potency,[5],inactive
same,Potency,[6],inactive
same,outcome,[7],inactive
same,Potency,[8],inactive
same,outcome,[18],inactive
same,outcome,[9],inactive
same,outcome,[10],inactive
same,Potency,[11],inactive
same,Potency,[12],inactive
same,outcome,[13],inactive
same,Potency,[14],inactive
same,Potency,[16],inactive
same,Potency,[19],inactive
